# Results taken from ChEMBL document CHEMBL2218924, “A broad activity screen in support of a chemogenomic map for kinase signalling research and drug discovery” (Biochem J, 2013).
# Experiments:
# [1] = biological target: Tyrosine-protein kinase SYK (Homo sapiens) (UniProt P43405); conditions: at 10 µM
# [2] = biological target: T1, Mitogen-activated protein kinase kinase kinase 7 (Homo sapiens) (UniProt O43318); conditions: at 1 µM
# T1 sequence (whole entry): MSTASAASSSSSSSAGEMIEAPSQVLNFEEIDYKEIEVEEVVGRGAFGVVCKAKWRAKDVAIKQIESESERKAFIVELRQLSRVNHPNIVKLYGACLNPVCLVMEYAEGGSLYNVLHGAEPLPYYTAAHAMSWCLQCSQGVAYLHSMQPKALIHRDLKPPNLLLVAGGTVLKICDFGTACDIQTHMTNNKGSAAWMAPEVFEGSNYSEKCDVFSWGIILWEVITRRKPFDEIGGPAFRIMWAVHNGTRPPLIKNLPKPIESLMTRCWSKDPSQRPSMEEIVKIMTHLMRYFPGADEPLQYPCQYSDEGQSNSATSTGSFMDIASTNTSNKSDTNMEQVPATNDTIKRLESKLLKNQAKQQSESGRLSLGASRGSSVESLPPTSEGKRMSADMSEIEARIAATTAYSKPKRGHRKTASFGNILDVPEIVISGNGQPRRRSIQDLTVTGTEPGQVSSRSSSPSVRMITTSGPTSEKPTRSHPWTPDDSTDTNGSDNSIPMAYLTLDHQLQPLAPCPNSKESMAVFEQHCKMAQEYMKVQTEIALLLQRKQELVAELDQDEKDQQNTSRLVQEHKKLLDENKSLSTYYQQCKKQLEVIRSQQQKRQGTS
# [3] = biological target: T1, Mitogen-activated protein kinase kinase kinase 7 (Homo sapiens); conditions: at 10 µM
# [4] = biological target: T2, Serine/threonine-protein kinase TAO2 (Homo sapiens) (UniProt Q9UL54); conditions: at 1 µM
# T2 sequence (whole entry): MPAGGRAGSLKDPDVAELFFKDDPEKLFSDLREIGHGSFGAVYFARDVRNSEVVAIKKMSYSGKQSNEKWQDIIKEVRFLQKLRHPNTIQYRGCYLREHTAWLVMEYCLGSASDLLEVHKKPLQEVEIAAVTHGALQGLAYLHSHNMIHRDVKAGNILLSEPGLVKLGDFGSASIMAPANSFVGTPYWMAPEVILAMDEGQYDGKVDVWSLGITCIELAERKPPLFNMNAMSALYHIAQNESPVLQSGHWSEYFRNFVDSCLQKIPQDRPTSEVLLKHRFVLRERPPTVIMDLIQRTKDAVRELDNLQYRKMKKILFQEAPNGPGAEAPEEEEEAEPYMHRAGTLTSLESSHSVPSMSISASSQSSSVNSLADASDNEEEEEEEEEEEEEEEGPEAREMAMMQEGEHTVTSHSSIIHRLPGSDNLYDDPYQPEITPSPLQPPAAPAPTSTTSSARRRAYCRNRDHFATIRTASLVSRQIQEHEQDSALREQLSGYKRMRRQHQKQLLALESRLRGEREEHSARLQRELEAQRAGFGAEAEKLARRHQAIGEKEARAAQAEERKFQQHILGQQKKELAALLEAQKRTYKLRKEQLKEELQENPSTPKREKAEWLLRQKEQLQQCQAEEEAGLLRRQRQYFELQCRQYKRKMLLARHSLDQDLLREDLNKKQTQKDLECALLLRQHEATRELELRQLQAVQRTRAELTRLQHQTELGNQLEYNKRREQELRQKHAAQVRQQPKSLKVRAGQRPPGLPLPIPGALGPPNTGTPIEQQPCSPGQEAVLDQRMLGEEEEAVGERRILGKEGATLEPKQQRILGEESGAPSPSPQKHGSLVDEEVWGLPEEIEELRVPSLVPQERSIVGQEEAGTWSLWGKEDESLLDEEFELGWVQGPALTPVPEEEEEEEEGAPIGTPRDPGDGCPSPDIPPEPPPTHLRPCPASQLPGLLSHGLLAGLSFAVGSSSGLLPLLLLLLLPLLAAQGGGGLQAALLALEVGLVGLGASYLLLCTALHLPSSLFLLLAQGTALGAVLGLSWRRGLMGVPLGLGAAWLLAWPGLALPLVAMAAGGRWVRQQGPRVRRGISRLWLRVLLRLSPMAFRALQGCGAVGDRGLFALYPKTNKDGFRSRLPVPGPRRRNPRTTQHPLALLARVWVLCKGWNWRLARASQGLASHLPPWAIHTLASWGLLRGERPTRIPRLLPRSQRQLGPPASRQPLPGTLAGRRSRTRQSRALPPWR
# [5] = biological target: T2, Serine/threonine-protein kinase TAO2 (Homo sapiens); conditions: at 10 µM
# [6] = biological target: T3, Serine/threonine-protein kinase TAO3 (Homo sapiens) (UniProt Q9H2K8); conditions: at 1 µM
# T3 sequence (whole entry): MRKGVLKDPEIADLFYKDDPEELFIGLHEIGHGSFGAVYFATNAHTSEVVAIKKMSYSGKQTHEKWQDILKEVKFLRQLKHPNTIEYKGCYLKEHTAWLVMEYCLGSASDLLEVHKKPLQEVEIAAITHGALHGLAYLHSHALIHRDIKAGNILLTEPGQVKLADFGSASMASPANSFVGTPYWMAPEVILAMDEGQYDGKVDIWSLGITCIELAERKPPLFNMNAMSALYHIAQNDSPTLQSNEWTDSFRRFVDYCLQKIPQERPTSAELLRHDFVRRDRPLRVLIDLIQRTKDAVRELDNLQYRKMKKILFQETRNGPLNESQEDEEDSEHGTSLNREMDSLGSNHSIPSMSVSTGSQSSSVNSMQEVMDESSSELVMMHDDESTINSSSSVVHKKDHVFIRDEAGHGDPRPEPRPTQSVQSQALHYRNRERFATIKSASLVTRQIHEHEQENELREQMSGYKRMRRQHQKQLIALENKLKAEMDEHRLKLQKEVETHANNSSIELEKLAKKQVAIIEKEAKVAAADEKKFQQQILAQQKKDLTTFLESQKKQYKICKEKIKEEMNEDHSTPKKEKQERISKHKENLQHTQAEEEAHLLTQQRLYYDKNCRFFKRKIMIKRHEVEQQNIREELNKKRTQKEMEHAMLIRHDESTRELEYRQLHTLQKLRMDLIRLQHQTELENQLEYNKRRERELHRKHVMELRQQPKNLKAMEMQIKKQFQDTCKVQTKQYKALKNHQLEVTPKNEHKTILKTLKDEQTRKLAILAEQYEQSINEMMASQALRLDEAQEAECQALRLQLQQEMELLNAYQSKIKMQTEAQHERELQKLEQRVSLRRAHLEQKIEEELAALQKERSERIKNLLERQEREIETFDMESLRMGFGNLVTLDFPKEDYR
# [7] = biological target: T3, Serine/threonine-protein kinase TAO3 (Homo sapiens); conditions: at 10 µM
# [8] = biological target: T4, Serine/threonine-protein kinase TBK1 (Homo sapiens) (UniProt Q9UHD2); conditions: at 1 µM
# T4 sequence (whole entry): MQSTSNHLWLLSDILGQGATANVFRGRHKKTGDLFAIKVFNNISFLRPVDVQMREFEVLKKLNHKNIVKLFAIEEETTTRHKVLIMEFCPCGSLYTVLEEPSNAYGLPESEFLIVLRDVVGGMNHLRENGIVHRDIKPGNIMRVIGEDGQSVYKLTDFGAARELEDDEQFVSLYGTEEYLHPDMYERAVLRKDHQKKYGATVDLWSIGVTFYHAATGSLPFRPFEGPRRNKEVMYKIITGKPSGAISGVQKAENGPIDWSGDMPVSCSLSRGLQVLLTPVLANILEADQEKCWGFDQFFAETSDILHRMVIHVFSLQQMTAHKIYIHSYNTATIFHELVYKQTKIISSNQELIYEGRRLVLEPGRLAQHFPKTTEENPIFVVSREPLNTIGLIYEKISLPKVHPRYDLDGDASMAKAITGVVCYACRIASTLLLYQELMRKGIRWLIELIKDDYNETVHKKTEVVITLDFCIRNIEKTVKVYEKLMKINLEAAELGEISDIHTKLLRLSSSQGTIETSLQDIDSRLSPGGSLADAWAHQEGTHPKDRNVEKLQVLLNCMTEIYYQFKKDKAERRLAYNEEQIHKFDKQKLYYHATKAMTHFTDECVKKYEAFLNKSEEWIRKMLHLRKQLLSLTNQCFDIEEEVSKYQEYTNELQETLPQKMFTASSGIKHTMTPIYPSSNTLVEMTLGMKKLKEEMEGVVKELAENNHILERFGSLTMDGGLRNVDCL
# [9] = biological target: T4, Serine/threonine-protein kinase TBK1 (Homo sapiens); conditions: at 10 µM
# [10] = biological target: T5, TGF-beta receptor type-1 (Homo sapiens) (UniProt P36897); conditions: at 1 µM
# T5 sequence (whole entry): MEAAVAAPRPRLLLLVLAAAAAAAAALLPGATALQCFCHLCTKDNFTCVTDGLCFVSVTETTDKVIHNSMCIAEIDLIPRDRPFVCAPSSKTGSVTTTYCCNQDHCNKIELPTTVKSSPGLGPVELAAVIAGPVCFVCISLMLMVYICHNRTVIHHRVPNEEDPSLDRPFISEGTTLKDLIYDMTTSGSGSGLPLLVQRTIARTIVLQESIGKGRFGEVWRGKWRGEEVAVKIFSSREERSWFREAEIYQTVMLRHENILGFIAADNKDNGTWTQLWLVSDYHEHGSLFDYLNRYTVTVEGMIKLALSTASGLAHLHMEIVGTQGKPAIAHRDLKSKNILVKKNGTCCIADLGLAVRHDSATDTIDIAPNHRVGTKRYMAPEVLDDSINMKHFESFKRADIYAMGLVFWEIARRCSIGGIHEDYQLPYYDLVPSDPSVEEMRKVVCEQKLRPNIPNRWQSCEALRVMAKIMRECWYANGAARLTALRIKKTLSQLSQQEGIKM
# [11] = biological target: Insulin-like growth factor 1 receptor (Homo sapiens) (UniProt P08069); conditions: at 1 µM
# [12] = biological target: Insulin-like growth factor 1 receptor (Homo sapiens) (UniProt P08069); conditions: at 10 µM
# [13] = biological target: T6, Inhibitor of nuclear factor kappa-B kinase subunit alpha (Homo sapiens) (UniProt O15111); conditions: at 1 µM
# T6 sequence (whole entry): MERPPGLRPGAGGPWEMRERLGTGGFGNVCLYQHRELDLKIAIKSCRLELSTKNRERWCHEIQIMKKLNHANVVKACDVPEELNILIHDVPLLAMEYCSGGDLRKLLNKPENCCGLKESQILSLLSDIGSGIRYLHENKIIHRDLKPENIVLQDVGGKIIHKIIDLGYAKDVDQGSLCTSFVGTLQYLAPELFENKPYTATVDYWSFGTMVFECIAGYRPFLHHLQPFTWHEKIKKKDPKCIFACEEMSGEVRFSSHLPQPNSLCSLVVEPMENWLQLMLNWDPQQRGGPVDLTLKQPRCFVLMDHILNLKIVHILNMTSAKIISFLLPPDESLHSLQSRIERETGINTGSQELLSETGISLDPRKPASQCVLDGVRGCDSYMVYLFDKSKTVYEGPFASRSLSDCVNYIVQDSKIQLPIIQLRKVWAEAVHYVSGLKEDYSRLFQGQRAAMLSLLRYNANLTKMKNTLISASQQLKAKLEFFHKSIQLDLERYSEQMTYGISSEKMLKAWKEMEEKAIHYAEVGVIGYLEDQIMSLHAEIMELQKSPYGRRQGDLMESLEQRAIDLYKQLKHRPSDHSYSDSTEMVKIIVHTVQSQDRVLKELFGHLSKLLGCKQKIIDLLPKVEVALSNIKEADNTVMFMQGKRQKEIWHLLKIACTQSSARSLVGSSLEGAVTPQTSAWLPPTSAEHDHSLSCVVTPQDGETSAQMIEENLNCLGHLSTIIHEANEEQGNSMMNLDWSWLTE
# [14] = biological target: T6, Inhibitor of nuclear factor kappa-B kinase subunit alpha (Homo sapiens); conditions: at 10 µM
# [15] = biological target: T7, Inhibitor of nuclear factor kappa-B kinase subunit beta (Homo sapiens) (UniProt O14920); conditions: at 1 µM
# T7 sequence (whole entry): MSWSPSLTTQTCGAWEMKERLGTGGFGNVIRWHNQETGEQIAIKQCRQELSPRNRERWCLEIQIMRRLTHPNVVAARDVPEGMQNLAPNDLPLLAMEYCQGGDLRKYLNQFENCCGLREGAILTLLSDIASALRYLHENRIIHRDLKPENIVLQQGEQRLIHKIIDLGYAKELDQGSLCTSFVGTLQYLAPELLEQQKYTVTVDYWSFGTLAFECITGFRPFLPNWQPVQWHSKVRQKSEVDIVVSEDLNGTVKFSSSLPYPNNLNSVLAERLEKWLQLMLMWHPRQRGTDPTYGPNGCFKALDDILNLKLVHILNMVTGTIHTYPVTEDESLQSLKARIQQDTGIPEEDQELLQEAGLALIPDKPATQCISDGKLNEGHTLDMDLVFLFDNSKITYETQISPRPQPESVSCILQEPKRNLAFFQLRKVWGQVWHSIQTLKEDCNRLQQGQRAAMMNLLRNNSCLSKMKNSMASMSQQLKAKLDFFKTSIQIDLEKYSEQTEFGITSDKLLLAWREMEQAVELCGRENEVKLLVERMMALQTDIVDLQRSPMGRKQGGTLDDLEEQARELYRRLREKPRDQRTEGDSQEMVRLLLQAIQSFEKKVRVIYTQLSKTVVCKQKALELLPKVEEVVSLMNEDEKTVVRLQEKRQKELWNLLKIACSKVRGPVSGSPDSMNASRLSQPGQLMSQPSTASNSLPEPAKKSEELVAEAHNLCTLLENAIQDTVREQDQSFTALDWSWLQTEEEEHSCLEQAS
# [16] = biological target: T7, Inhibitor of nuclear factor kappa-B kinase subunit beta (Homo sapiens); conditions: at 10 µM
# [17] = biological target: Insulin receptor (Homo sapiens) (UniProt P06213); conditions: at 1 µM
# Insulin receptor (Homo sapiens), sequence (P06213 28-758 limits assumed): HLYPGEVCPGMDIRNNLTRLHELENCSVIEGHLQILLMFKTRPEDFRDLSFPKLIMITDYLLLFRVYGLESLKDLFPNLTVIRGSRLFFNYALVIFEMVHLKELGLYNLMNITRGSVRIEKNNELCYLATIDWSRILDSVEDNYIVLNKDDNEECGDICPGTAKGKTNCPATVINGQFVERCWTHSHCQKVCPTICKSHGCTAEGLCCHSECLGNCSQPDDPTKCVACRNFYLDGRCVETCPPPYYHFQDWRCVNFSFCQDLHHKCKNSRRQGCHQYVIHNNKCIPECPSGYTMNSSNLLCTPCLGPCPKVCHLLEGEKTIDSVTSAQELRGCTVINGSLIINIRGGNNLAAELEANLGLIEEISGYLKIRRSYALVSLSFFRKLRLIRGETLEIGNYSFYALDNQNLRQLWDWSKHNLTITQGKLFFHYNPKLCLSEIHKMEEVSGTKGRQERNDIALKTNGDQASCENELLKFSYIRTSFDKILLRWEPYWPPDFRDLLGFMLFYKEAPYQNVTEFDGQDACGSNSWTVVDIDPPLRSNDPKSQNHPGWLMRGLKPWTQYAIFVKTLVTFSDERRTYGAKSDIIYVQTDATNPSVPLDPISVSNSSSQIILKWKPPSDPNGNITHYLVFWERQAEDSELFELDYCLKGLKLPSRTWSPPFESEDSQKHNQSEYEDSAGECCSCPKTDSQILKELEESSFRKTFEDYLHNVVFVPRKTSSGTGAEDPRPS
# Insulin receptor (Homo sapiens), sequence (P06213 763-1382 limits assumed): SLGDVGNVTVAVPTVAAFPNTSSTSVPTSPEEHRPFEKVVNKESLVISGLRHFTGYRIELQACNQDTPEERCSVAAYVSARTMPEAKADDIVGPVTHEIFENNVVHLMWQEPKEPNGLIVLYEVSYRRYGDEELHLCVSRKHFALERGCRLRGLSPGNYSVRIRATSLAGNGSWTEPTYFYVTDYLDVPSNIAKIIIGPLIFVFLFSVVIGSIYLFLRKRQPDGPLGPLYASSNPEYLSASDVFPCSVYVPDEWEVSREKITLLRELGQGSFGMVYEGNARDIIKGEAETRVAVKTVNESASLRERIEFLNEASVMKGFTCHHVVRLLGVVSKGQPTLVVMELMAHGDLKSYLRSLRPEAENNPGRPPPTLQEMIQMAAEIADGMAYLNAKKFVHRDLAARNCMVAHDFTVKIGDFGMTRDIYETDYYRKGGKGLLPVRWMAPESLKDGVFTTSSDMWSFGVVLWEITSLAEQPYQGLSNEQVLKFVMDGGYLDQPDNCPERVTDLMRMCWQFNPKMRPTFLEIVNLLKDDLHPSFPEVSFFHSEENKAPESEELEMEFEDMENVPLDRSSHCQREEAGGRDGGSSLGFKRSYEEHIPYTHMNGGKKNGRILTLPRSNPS
# Insulin-like growth factor 1 receptor (Homo sapiens), sequence (P08069 31-736 limits assumed): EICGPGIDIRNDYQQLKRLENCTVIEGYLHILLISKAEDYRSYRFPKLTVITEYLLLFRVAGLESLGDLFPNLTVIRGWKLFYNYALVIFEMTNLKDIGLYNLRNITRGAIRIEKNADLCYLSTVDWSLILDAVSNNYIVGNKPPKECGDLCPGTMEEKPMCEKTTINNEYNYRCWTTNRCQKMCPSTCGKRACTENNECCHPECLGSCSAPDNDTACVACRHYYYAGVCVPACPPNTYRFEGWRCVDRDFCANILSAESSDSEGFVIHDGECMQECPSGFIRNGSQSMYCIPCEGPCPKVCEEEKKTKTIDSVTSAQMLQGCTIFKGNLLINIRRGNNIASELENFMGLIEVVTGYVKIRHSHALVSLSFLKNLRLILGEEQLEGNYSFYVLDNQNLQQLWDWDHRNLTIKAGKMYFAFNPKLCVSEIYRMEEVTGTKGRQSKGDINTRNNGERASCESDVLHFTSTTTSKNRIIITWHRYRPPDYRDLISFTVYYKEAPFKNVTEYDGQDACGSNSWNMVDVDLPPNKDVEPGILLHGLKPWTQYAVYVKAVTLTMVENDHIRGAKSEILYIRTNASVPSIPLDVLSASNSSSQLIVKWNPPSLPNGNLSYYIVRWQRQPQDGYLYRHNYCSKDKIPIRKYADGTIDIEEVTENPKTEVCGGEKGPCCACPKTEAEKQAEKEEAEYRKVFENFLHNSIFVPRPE
# Insulin-like growth factor 1 receptor (Homo sapiens), sequence (P08069 741-1367 limits assumed): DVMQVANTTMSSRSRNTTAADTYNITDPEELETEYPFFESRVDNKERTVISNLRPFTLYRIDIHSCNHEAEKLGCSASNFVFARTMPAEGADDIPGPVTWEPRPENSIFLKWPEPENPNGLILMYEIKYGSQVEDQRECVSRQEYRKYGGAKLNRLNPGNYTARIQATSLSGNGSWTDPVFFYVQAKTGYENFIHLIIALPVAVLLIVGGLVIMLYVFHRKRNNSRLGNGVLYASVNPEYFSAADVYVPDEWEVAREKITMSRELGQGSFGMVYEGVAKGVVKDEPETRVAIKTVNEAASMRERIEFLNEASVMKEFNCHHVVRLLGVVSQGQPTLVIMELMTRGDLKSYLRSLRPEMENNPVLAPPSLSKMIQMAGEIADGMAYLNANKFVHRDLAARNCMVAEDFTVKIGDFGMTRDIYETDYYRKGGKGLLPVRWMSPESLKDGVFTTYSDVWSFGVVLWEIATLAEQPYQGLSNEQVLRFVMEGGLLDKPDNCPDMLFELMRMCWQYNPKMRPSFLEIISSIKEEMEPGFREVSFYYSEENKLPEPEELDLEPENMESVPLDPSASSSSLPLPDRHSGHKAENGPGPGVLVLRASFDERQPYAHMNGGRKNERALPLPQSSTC
structure (smiles),measurement,setting,value
O=C1NC(=O)c2c1c1c3ccccc3[nH]c1n1cncc21,residual activity,[1],25%
same,residual activity,[2],55%
same,residual activity,[3],30%
same,residual activity,[4],88%
same,residual activity,[5],69%
same,residual activity,[6],69%
same,residual activity,[7],63%
same,residual activity,[8],53%
same,residual activity,[9],35%
same,residual activity,[10],91%
same,residual activity,[11],45%
same,residual activity,[12],30%
same,residual activity,[13],63%
same,residual activity,[14],55%
same,residual activity,[15],94%
same,residual activity,[16],80%
same,residual activity,[17],10%
